Results published in PubChem BioAssay (Tox21).
Inconclusive results are not listed. The source made the active and inactive calls. Unless noted, calls come from the whole dose curve; as a rule, active = well fitted curve in the direction sought with a large enough effect in the repeat runs; inconclusive = weak or mixed curves; inactive = no such curve, though single readings can be large; an effect the other way counts as inactive or inconclusive.

Assays:
[1] = qHTS assay to identify aromatase inhibitors - cell viability counter screen (AID 743084);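 note: cells stimulated with testosterone during compound exposure; nearly all actives have a fitted effect of over 55% in size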
[2] = biological target: Aryl hydrocarbon receptor (Homo sapiens) (UniProt P35869); test: qHTS assay to identify small molecule that activate the aryl hydrocarbon receptor (AhR) signaling pathway (AID 743085); note: nearly all actives have a fitted effect of over 15% in size; note: potency is the fitted concentration of half-maximal effect;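 for activation: HG2L7.5c1 human HepG2 liver cells with stably integrated DRE-driven firefly reporter; series mostly up to about 70 µM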
Chain of Aryl hydrocarbon receptor (Homo sapiens) (P35869 whole entry, looked up): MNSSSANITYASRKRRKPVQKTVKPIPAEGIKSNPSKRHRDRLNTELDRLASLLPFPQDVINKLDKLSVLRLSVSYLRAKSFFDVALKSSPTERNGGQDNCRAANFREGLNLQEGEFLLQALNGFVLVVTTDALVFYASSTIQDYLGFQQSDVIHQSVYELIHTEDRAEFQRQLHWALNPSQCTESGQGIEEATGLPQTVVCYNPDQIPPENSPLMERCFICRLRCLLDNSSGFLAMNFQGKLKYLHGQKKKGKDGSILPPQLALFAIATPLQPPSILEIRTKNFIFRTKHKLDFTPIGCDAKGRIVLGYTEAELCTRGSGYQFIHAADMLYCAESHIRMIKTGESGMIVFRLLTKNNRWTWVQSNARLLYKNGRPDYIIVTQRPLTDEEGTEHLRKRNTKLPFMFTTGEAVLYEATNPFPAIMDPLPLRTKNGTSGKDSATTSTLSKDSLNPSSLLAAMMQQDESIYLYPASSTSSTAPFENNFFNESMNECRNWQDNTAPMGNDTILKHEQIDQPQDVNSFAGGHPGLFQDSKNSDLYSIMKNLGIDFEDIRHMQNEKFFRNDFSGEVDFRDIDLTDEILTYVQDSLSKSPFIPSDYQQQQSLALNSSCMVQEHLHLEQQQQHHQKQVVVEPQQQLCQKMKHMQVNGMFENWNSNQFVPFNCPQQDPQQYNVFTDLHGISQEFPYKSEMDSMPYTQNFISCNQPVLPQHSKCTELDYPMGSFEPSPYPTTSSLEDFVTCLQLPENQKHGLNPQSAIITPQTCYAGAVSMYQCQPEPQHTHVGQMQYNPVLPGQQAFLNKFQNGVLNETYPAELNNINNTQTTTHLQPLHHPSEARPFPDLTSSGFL
Procedure, shortened: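 HepG2 cells (HG2L7.5c1) stably carrying a firefly luciferase reporter driven by 20 dioxin responsive elements were exposed to compound for 24 h at 37C after a 5 h settling period; luminescence rise (ONE-Glo) indicated activation.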

[3] = qHTS assay to identify small molecule that activate the aryl hydrocarbon receptor (AhR) signaling pathway - cell viability counter screen (AID 743086);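 note: HepG2 liver cells carrying the AhR DRE luciferase reporter; series mostly up to about 70 µM; nearly all actives have a fitted effect of over 45% in size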
Procedure, shortened: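 HepG2-AhR-luc (HG2L7.5c1) cells, 4000/well, were preincubated 5 h at 37C, exposed to compound in qHTS format for 24 hr at 37C, then given CellTiter-Fluor for 30 min; viability was read as fluorescence in the reporter wells.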

[4] = biological target: Peroxisome proliferator-activated receptor gamma (Homo sapiens) (UniProt P37231); test: qHTS assay to identify small molecule agonists of the peroxisome proliferator-activated receptor gamma (PPARg) signaling pathway (AID 743094; active = well fitted activation curve with a large enough effect in the signal ratio in the repeat runs, not every such curve was filed as active; the % refers to the signal ratio; note: potency is the fitted concentration of half-maximal effect)
Chain of Peroxisome proliferator-activated receptor gamma (Homo sapiens) (P37231 whole entry, looked up): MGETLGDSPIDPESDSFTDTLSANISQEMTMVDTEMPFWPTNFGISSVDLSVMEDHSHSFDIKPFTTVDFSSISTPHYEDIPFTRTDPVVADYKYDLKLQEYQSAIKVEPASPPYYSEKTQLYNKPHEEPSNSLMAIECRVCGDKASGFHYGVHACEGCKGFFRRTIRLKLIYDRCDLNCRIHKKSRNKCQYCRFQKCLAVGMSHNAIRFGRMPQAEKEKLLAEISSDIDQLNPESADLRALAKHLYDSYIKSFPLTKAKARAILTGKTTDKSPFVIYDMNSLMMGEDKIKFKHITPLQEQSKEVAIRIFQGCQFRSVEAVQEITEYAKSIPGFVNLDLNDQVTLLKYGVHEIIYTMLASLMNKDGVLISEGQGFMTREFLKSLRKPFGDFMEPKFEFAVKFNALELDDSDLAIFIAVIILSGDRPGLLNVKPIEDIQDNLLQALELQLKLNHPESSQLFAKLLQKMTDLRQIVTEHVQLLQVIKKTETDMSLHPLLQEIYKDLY
Procedure, shortened: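 Fluorescence-based beta-lactamase readout in HEK293H PPARg UAS-bla cells after 17 h compound exposure (37C) and 1 h B/G FRET substrate incubation at room temperature.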

[5] = qHTS assay for small molecule agonists of the antioxidant response element (ARE) signaling pathway - cell viability counter screen (AID 743203; calls by dose curve; note: nearly all actives have a fitted effect of over 55% in size; note: potency is the fitted concentration of half-maximal effect)
Procedure, shortened: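 Parallel cytotoxicity read-out for the ARE-bla screen: HepG2 reporter cells, 16 hrs with compounds, then CellTiter-Glo luminescence.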

[6] = qHTS assay for small molecule activators of the heat shock response signaling pathway - cell viability counter screen (AID 743209); note: nearly all actives have a fitted effect of over 50% in size
Procedure, shortened: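 To flag cytotoxic compounds, HSE-bla HeLa cells plated at 1500 cells/well were dosed for 5 h at 37 C, followed by the reporter FRET read and then CellTiter-Glo, with luminescence recorded 30 min after reagent addition.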

[7] = qHTS assay for small molecule activators of the heat shock response signaling pathway (AID 743210; active = well fitted activation curve with a large enough effect in the signal ratio in the repeat runs, with a control signal flat, not every such curve was filed as active; the % refers to the signal ratio;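 note: HeLa cells with beta-lactamase reporter driven by heat shock elements; series mostly up to about 63 µM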)
Procedure, shortened: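 Activation of heat shock element-controlled beta-lactamase expression is measured in HeLa cells by LiveBLAzer FRET fluorescence, with compound exposure lasting 5 h at 37 C and substrate loading 2.5 h at room temperature.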

[8] = qHTS assay to identify small molecule agonists of the peroxisome proliferator-activated receptor delta (PPARd) signaling pathway - cell viability counter screen (AID 743211); note: nearly all actives have a fitted effect of over 55% in size; note: potency is the fitted concentration of half-maximal effect
Procedure, shortened: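 PPARd-bla HEK293H cells (UAS-beta-lactamase reporter) were treated with compounds for 17 h at 37 C. Viability was then read in the same wells by CellTiter-Glo luminescence after 30 min at room temperature.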

[9] = biological target: Peroxisome proliferator-activated receptor delta (Homo sapiens) (UniProt Q03181); test: qHTS assay to identify small molecule agonists of the peroxisome proliferator-activated receptor delta (PPARd) signaling pathway (AID 743212; calls by dose curve; note: potency is the fitted concentration of half-maximal effect)
Chain of Peroxisome proliferator-activated receptor delta (Homo sapiens) (Q03181 whole entry, looked up): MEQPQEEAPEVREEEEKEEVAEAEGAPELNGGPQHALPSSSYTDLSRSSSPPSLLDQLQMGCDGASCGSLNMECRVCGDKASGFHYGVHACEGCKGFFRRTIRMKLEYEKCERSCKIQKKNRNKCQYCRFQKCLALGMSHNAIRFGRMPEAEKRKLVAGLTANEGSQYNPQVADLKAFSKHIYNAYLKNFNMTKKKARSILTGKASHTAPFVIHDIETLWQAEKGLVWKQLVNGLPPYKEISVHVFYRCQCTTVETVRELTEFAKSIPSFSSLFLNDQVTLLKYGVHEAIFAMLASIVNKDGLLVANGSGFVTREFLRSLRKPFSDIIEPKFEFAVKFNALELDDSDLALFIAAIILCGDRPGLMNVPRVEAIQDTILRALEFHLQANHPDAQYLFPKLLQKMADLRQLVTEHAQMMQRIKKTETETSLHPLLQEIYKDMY
Procedure, shortened: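 Cells expressing a UAS-driven beta-lactamase reporter (PPARd-bla HEK293H) were given test compounds after a 5 h settle and kept at 37 C. Reporter activity was then measured as FRET fluorescence using LiveBLAzer B/G substrate.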

[10] = qHTS assay to identify small molecule antagonists of the peroxisome proliferator-activated receptor delta (PPARd) signaling pathway - cell viability counter screen (AID 743213); note: nearly all actives have a fitted effect of over 50% in size; note: potency is the fitted concentration of half-maximal effect
Procedure, shortened: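 PPARd-bla HEK293H cells (3000/well) got compound plus 300 nM L165041 agonist for 17 h at 37 C. Viability in the same wells came from CellTiter-Glo luminescence after 30 min at room temperature.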

[11] = biological target: Peroxisome proliferator-activated receptor delta (Homo sapiens) (UniProt Q03181); test: qHTS assay to identify small molecule antagonists of the peroxisome proliferator-activated receptor delta (PPARd) signaling pathway (AID 743215; active = well fitted inhibition curve with a large enough effect in the signal ratio in the repeat runs, not every such curve was filed as active; the % refers to the signal ratio;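 note: cells stimulated with agonist L165041 at 300 nM final during compound exposure; series mostly up to about 62 µM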)
Procedure, shortened: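 Screen format: qHTS, antagonist mode. HEK293H PPARd-bla cells received compound and 300 nM L165041 (final), 17 h, 37 C. Beta-lactamase detected via FRET substrate fluorescence, 2 h, room temperature.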

[12] = qHTS assay to identify small molecule antagonists of the farnesoid-X-receptor (FXR) signaling pathway - cell viability counter screen (AID 743221; active = well fitted cell-killing curve with a large enough effect in the repeat runs, not every such curve was filed as active; note: nearly all actives have a fitted effect of over 50% in size; note: potency is the fitted concentration of half-maximal effect)
Procedure, shortened: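 FXR-UAS-bla HEK 293T cells were treated with test compounds plus chenodeoxycholic acid (50 uM final) for 16 h at 37 C. Cell viability in the same wells was then read as CellTiter-Glo luminescence after 30 min at room temperature.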

[13] = biological target: Vitamin D3 receptor (Homo sapiens) (UniProt P11473); test: qHTS assay to identify small molecule agonists of the vitamin D receptor (VDR) signaling pathway (AID 743222; calls by dose curve)
Chain of Vitamin D3 receptor (Homo sapiens) (P11473 whole entry, looked up): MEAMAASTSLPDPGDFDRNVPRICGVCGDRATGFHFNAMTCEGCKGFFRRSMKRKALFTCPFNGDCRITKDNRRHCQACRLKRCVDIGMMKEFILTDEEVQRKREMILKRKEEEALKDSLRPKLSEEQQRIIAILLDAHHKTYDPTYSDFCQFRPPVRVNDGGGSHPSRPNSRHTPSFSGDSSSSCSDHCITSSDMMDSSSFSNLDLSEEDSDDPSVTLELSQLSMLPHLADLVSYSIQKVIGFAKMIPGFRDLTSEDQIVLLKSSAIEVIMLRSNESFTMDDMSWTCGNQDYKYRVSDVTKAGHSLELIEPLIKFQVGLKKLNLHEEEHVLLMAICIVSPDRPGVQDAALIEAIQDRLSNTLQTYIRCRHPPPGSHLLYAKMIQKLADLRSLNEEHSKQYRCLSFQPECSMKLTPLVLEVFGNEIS
Procedure, shortened: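 Using LiveBLAzer B/G FRET detection, agonism was scored in VDR-bla cells exposed overnight (16 h, 37C) to DMSO-dissolved compounds; substrate incubation was 2 h at room temperature.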

[14] = qHTS assay to identify small molecule antagonists of the peroxisome proliferator-activated receptor gamma (PPARg) signaling pathway - cell viability counter screen (AID 743194); note: nearly all actives have a fitted effect of over 55% in size
Procedure, shortened: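 PPARg-UAS-bla HEK293H cells were plated, rested 5 h at 37 C, then treated with compounds plus rosiglitazone (50 nM final) for 17 h at 37 C; viability was then read by CellTiter-Glo luminescence after 30 min at room temperature.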

[15] = biological target: Bile acid receptor (Homo sapiens) (UniProt Q96RI1); test: qHTS assay to identify small molecule antagonists of the farnesoid-X-receptor (FXR) signaling pathway (AID 743217; active = well fitted inhibition curve with a large enough effect in the signal ratio in the repeat runs, not every such curve was filed as active; the % refers to the signal ratio)
Chain of Bile acid receptor (Homo sapiens) (Q96RI1 whole entry, looked up): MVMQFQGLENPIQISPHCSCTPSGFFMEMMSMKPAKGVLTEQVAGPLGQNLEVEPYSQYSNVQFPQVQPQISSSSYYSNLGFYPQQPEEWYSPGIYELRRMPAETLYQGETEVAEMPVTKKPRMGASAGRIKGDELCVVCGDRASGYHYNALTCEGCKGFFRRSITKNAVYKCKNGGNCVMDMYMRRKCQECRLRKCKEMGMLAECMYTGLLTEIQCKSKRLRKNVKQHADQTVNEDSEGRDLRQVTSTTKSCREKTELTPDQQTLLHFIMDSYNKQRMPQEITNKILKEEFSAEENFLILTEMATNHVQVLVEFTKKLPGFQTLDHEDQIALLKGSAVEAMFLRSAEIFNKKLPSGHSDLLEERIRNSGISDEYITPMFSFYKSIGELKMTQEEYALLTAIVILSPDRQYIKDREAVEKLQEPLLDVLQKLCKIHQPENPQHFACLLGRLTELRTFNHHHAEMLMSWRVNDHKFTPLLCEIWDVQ
Procedure, shortened: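 Quantitative HTS, beta-lactamase reporter format: FXR-UAS-bla HEK 293T cells co-treated 16 h at 37 °C with compounds and 50 uM final chenodeoxycholic acid, then read by B/G FRET fluorescence.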

[16] = biological target: Bile acid receptor (Homo sapiens) (UniProt Q96RI1); test: qHTS assay to identify small molecule agonists of the farnesoid-X-receptor (FXR) signaling pathway (AID 743220; active = well fitted activation curve with a large enough effect in the signal ratio in the repeat runs, not every such curve was filed as active; the % refers to the signal ratio)
Procedure, shortened: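 FXR-UAS-bla HEK 293T cells carrying a UAS-driven beta-lactamase reporter were plated for 5 h at 37C/5% CO2, then exposed to DMSO-dissolved Tox21 10K compounds for 16 h at 37C. A LiveBLAzer B/G FRET substrate was loaded for 2 h at room temperature before fluorescence reading.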

[17] = biological target: Vitamin D3 receptor (Homo sapiens) (UniProt P11473); test: qHTS assay to identify small molecule antagonists of the vitamin D receptor (VDR) signaling pathway (AID 743223; active = well fitted inhibition curve with a large enough effect in the signal ratio in the repeat runs, not every such curve was filed as active; the % refers to the signal ratio)
Procedure, shortened: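 VDR-bla cells were plated, incubated 4 h at 37C, then given compound and 1alpha,25-dihydroxyvitamin D3 (3 nM final). After 16 h at 37C, LiveBLAzer B/G FRET substrate was added for 2 h at room temperature and fluorescence read.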

[18] = qHTS assay for small molecule agonists of the antioxidant response element (ARE) signaling pathway (AID 743202; active = well fitted activation curve with a large enough effect in the signal ratio in the repeat runs, not every such curve was filed as active; the % refers to the signal ratio; note: potency is the fitted concentration of half-maximal effect)
Procedure, shortened: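 Steps: seed ARE-bla HepG2 cells (2,000/well); incubate 5 h at 37 C; add compounds by pin tool; incubate 16 h at 37 C; add FRET substrate; read fluorescence after 2 h at RT.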

[19] = qHTS assay to identify small molecule agonists of the farnesoid-X-receptor (FXR) signaling pathway - cell viability counter screen (AID 743218); note: nearly all actives have a fitted effect of over 45% in size; note: potency is the fitted concentration of half-maximal effect
Procedure, shortened: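 Same-well cytotoxicity check on FXR-UAS-bla HEK 293T cells: 5 h attachment, 16 h compound at 37 C, CellTiter-Glo luminescence read at room temperature after 30 min.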

[20] = biological target: Peroxisome proliferator-activated receptor gamma (Homo sapiens) (UniProt P37231); test: qHTS assay to identify small molecule antagonists of the peroxisome proliferator-activated receptor gamma (PPARg) signaling pathway (AID 743191; calls by dose curve; note: series mostly up to about 63 µM; nearly all actives have a fitted effect of over 30% in size)
Procedure, shortened: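 GeneBLAzer PPARg UAS-bla HEK293H cells carrying a UAS-driven beta-lactamase reporter were plated at 3000 cells/well, preincubated 5 h at 37C, then given compound for 17 h at 37C; LiveBLAzer B/G FRET substrate was read after 1 h at room temperature.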

Measured: Potency

CCCCCCCCOCCCN
active: [5] 54.5 µM | [8] 49 µM | [10] 24.5 µM
not listed: [14] | [15] | [16] | [17] | [18] | [19] | [20]
inactive: all other assays above

O=C(O)c1cc(C(=O)O)c(C(=O)O)cc1C(=O)O
not listed: [4] | [9] | [10] | [11] | [18] | [19] | [20]
inactive: all other assays above

C=CC(C)(O)CC/C=C(/C)CCC=C(C)C (stereo not given)
not listed: [6] | [12] | [13] | [17] | [18] | [19] | [20]
inactive: all other assays above

C=CCCC
not listed: [4] | [15] | [16] | [20]
inactive: all other assays above

O=C(O)c1c2ccccc2cc2ccccc12
not listed: [4] | [9] | [12]
inactive: all other assays above

O=C(O)c1ccncc1
not listed: [11] | [12] | [14] | [20]
inactive: all other assays above

O=C(O)CCc1nc2ccccc2[nH]1
not listed: [4] | [6] | [13] | [15] | [16] | [17] | [20]
inactive: all other assays above

CCOC(C)OCC
inactive: [1] | [2] | [3] | [14] | [5] | [6] | [10] | [19] | [12] | [13] | [17]

CCCCCO
not listed: [4] | [20]
inactive: all other assays above

O=C(OCCCCCOC(=O)c1ccccc1)c1ccccc1
not listed: [6] | [8] | [13] | [14] | [15] | [16] | [17] | [20]
inactive: all other assays above

CC1=C(C)C(=O)C(C(CCCCCC(=O)O)c2ccccc2)=C(C)C1=O (stereo not given)
active: [9] 29.8 µM
not listed: [4] | [6] | [11] | [17] | [18]
inactive: all other assays above

O=C(NC1CCN(CCc2c[nH]c3ccccc23)CC1)c1ccccc1
inactive: [1] | [3] | [14] | [5] | [6] | [7] | [8] | [10] | [19] | [12]
active: [2] 29.8 µM

CCCCCCCCCC(C)C=O (stereo not given)
active: [4] 19.5 µM
not listed: [5] | [6] | [7] | [9] | [11] | [18] | [20]
inactive: all other assays above

Clc1nc2ccccc2nc1Cl
not listed: [4] | [7] | [8] | [9] | [15] | [16] | [20]
inactive: all other assays above

CC(=O)S[C@H](C(=O)N[C@H]1Cc2ccccc2[C@H]2CCC[C@@H](C(=O)O)N2C1=O)C(C)C
not listed: [4] | [9] | [11] | [12] | [14] | [20]
inactive: all other assays above

CC(C)CCCCCCCOC(=O)c1ccc(C(=O)OCCCCCCCC(C)C)c(C(=O)OCCCCCCCC(C)C)c1
not listed: [3] | [7] | [15] | [16] | [17]
inactive: all other assays above

CCC[Si](OC)(OC)OC
not listed: [4] | [6] | [8] | [10] | [14] | [20]
inactive: all other assays above

NCCOCCOCCN
inactive: [1] | [2] | [3] | [20] | [14] | [5] | [10] | [13]
active: [18] 48.6 µM | [19] 6.92 µM | [12] 19.5 µM

C[C@]12CCC(=O)C=C1[C@@H]1C[C@@H]1[C@H]1[C@@H]3[C@@H]4C[C@@H]4[C@@]4(CCC(=O)O4)[C@@]3(C)CC[C@@H]12
not listed: [4] | [9] | [11] | [13] | [15] | [16] | [18] | [20]
inactive: all other assays above
